# Assay results taken from PubChem BioAssay (EPA / NIEHS).
# Activity calls are given as the source filed them. How the source made its calls: active means hit-call score of the fitted dose curve at least 0.9, where 1 is the maximum; inactive means score below 0.9.
# Read-out: Matrix Metallopeptidase 1 (MMP1), MMP1 (gene 4312)
# Assay: BSK_BE3C_MMP1: BioMAP Diversity Plus: BE3C Assay for Matrix Metallopeptidase 1 (MMP1) Biomarker Activity (AID 2283024)
# Conditions: primary human bronchial epithelial cells; actives raise or lower the signal
# Procedure: BSK_BE3C is a cell-based, multiplexed-readout assay that uses bronchial epithelial cell, a human lung primary cell, with measurements taken at 24 hours after chemical dosing in a 96-well plate.BSK_BE3C_MMP1 is an assay component measured in the BSK_BE3C assay. It measures MMP-1 antibody related to regulation of gene expression using ELISA technology.Data from the assay component BSK_BE3C_MMP1 was analyzed into 1 assay endpoint. This assay endpoint, BSK_BE3C_MMP1, was analyzed with bidirectional fitting relative to DMSO as the negative control and baseline of activity. Using a type of binding reporter, gain or loss-of-signal activity can be used to understand changes in the signaling as they relate to the gene MMP1. Furthermore, this assay endpoint can be referred to as a primary readout, because this assay has produced multiple assay endpoints where this one serves a signaling function. To generalize the intended target to other relatable targets, this assay endpoint is annotated to the protease intended target family, where the subfamily is matrix metalloproteinase.
# The levels of cell surface (or secreted, indicated by the prefix "s") biomarker endpoints were measured by ELISA. Overt cytotoxicity to cells in confluent adherent cultures (all systems other than the BT system) was assessed by measuring total protein levels using sulforhodamine B (SRB) staining in parallel cultures at the time of biomarker measurements, indicated as SRB endpoints. For proliferation assays for adherent cell types, individual cell types are cultured at sub-confluence and relative cell numbers quantified by SRB staining at time points optimized for each system (48 h: 3C and CASM3C systems; 72 h: BT and HDF3CGF systems; 96 h: SAg system). SRB was performed by staining cells with 0.1% SRB after fixation with 10% TCA and reading wells at 560 nm.Viability and proliferation of PBMC (T cells) was quantified by Alamar Blue reduction for the SAg and BT systems. For PBMC viability (referred to as PBMC Cytotoxicity within the assay endpoint names), cells were plated (75,000/well in a 96-well plate) and then chemical samples added for 1 h before addition of activators, SEB and TSST-1 (20 ng/mL final concentration each). Cells were incubated for 90 h. Then, Alamar Blue (20 uL/well) (Invitrogen, Cat DAL1100) was added for 6 h, and the plates were read with a fluorescence microplate reader at 546/580 nm (excitation/emission). For PBMC proliferation, cells were plated and activated as above but incubated for only 16 h prior to addition of Alamar Blue. Plates were read after 6 h.
SMILES,outcome,AC50
NS(=O)(=O)c1cc2c(cc1Cl)NCNS2(=O)=O,inactive,–
Cc1nc(-c2ccc3c(c2)CCN(CCC2CCC(NC(=O)/C=C/c4ccc(F)cc4)CC2)CC3)no1 (stereo not given),inactive,–
CC1(C)NC(=O)NC1=O,inactive,–
COc1cc(C=O)ccc1O,inactive,–
COC(=O)c1ccc(O)cc1,inactive,–
CC(CO)OC(C)CO (stereo not given) (tested in a mixture with another compound),inactive,–
CCOc1ccc2c(c1)C(C)=CC(C)(C)N2,inactive,–
O=C(OCCCCCOC(=O)c1ccccc1)c1ccccc1,inactive,–
NC(=O)Cn1c(=O)cc(CCN2CCN(c3nccc4sccc34)CC2)c2ccc(F)cc21,inactive,–
Cc1ccc(Cl)cc1,inactive,–
Cc1nc(C)nc(N2C[C@@H](C)N(c3ccnc([C@@H](C)O)n3)[C@@H](C)C2)n1,inactive,–
Nc1ccc(S(=O)(=O)c2ccc(N)cc2)cc1,inactive,–
Cc1cc(NC(=O)C(=O)O)cc(C)c1Oc1ccc(O)c2c1CCC2,inactive,–
Cc1ccc(C(C)C)c(O)c1,inactive,–
CCCCCCCCCCCCCCCCCC(=O)O,inactive,–
CCCCCCCCCCO,inactive,–
CN1CCCC1=O,inactive,–
CCCCOC(=O)CCCCCCCCC(=O)OCCCC,inactive,–
O=C(O)Cc1ccccc1Nc1c(Cl)cccc1Cl,inactive,–
O=c1c(O)c(-c2ccc(O)c(O)c2)oc2cc(O)cc(O)c12,inactive,–

SMILES,outcome,AC50
CC1=C(/C=C/C(C)=C/C=C/C(C)=C/CO)C(C)(C)CCC1,inactive,–
Cc1cccc([N+](=O)[O-])c1C,inactive,–
COCCOC[C@H](CC1(C(=O)NC2CCC(C(=O)O)CC2)CCCC1)C(=O)Oc1ccc2c(c1)CCC2 (stereo not given in full),inactive,–
NCC1(Cc2noc(=O)[nH]2)CCCCC1,inactive,–
CCCCCCC(=O)OCC,inactive,–
CN[C@H]1CC[C@@H](c2ccc(Cl)c(Cl)c2)c2ccc(S(N)(=O)=O)cc21,–,31.8 µM (active)
CNCc1cc(F)ccc1Oc1ccc(Cl)c(Cl)c1,inactive,–
Cc1oc(-c2ccccc2)nc1CCOc1cccc2c1ccn2CCC(=O)O,inactive,–
Cc1ccc(C)c(C)c1,inactive,–
OC[C@@H](O)[C@@H](O)[C@H](O)[C@H](O)CO,inactive,–
O=[N+]([O-])C(CO)(CO)CO,inactive,–
NCCO,inactive,–
Cc1ccc(N(C)C)cc1,inactive,–
CCCCCCCCCCC,inactive,–
C=CCc1ccc(O)c(OC)c1,inactive,–
C[C@]12C=CC(=O)C=C1CC[C@@H]1[C@@H]2C(=O)C[C@@]2(C)[C@H]1CC[C@]2(O)C(=O)CO,inactive,–
c1cc(-c2ccncc2)ccn1,inactive,–
CC1(C)CC(N=C=O)CC(C)(CN=C=O)C1 (stereo not given),inactive,–
CC(C)c1ccc(C(=O)N=C(N)N)cc1S(C)(=O)=O,inactive,–
FC(F)(F)C(F)(F)C(F)(F)C(F)(F)C(F)(F)C(F)(F)CCI,inactive,–
